Screens: PubChem, National Center for Advancing Translational Sciences (NCATS)
Nrf2 activator: activates Nrf2 signaling; AREc32 ARE-luciferase reporter (MCF7-derived line), luminescence, 24 h; Potency, µM (top dose mostly 46.1 µM), for inactives: at the highest dose activation, usual class: activators; hit rate 0.31% among 410,000; further: % of control where 0% means no effect; nearly all actives have a fitted effect of over 65% in size
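Each well held 1000 AREc32 cells, which were incubated with compound for 24 hr at 37 deg C after overnight attachment, and ARE reporter activity was quantified by firefly luciferase luminescence.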
mIDH1 inhibitor: blocks human mutant IDH1 R132H enzyme; O75874; IDH1-R132H enzyme, NADPH consumption, diaphorase/resazurin fluorescence; Potency, µM (series often up to 76.6 µM), for inactives: top-dose activity change, negative = inhibition, actives largely listed as inhibitors; hit rate 0.093% among 390,000; AID 602179; further: on the % scale 0 is the no-effect control and ±100 the full control effect; nearly all actives have a fitted effect of over 65% in size
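IDH1-R132H (0.5 ug/mL dispensed) in pH 7.5 Tris buffer was preincubated 30 min with compound, then given a substrate mix of 0.016 mM NADPH and 2 mM alpha-KG for 80 min at room temperature; remaining NADPH was read by diaphorase/resazurin fluorescence.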
A549 tox-1: A549 cytotoxicity, counter-screen for Nrf2 inhibitors | A549 ARE-Fluc cells, CellTiter-Fluor viability, 18-24 h | Potency, µM (series often up to 46 µM), for inactives: at the highest dose activity change, negative = cytotoxicity, usual class: inhibitors | hit rate 0.16% among 390,000; further: on the % scale 0 is the no-effect control and ±100 the full control effect
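A549 ARE_Fluc cells in 5% FBS OPTI-MEM were exposed to compounds in concentration-response for 18-24 h at 37 deg C. Viability was read by CellTiter-Fluor fluorescence (Ex 405/Em 525) after 30 min, before the luciferase read.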
ELG1 repair inh: ELG1-dependent DNA repair inhibition; HEK293T ELG1-luciferase reporter, luminescence, 16 h; DNA damage induced by 5-fluorouridine; Potency, µM (titrated, usually from 46.1 µM), for inactives: at the top dose activity change, negative = inhibition, usual class: inhibitors; hit rate 2.3% among 330,000; AID 504467; further: on the % scale 0 is the no-effect control and ±100 the full control effect; nearly all actives have a fitted effect of over 55% in size
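Step one: seed 2,000 cells per well. Step two: pin-transfer compound or DMSO alongside 5-fluorouridine. Step three: incubate 16 hr, 37 °C, 5% CO2. Step four: add ONE-Glo, wait 30 min, read luminescence.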
Nrf2 inh: Nrf2 pathway inhibition. hit rate 2.1% among 360,000. Potency, µM (titrated, usually from 46 µM), inactives show top-dose activity change, negative = inhibition, most hits filed as inhibitors. A549 ARE-Fluc reporter, luciferase luminescence, 18-24 h. AID 504444; further: on the % scale 0 is the no-effect control and ±100 the full control effect; nearly all actives have a fitted effect of over 60% in size
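In this cell-based qHTS, ARE-driven firefly luciferase in A549 cells reports Nrf2 activity; the luminescent signal after BugLite lysis is the measured value, with a prior CellTiter-Fluor read for cell health.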
FLuc counter 3: counter-screen for Nrf2 inhibitors: firefly luciferase enzyme inhibition; shares compounds with Nrf2 inh; purified firefly luciferase, luminescence inhibition; Potency, µM (series often up to 57.5 µM), for the others: at the top dose activity change, negative = inhibition, most hits filed as inhibitors; hit rate 4% among 1,400; further: on the % scale 0 is the no-effect control and ±100 the full control effect; nearly all actives have a fitted effect of over 65% in size
Target sequence (P08659 whole entry, looked up): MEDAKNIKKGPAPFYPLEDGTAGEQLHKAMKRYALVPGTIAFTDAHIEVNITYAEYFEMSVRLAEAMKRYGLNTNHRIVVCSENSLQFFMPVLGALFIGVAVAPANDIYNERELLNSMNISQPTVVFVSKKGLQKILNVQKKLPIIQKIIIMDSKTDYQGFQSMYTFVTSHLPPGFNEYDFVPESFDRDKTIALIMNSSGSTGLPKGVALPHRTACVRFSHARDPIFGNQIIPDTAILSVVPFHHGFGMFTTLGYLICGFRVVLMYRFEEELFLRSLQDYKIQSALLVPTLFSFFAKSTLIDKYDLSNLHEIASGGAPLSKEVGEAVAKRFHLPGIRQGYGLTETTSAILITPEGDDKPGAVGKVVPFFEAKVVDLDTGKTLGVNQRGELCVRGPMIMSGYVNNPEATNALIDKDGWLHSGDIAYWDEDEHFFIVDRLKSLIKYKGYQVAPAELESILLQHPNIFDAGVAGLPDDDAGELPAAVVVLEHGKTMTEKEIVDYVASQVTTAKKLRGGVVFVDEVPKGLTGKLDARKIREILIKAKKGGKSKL
A549 tox-2: A549 cytotoxicity, Nrf2 inhibitor counterscreen. shares compounds with Nrf2 inh. Potency, µM (top dose mostly 46.1 µM), inactives show at the highest dose activity change, negative = cytotoxicity, actives largely listed as inhibitors. hit rate 2% among 1,400. A549 ARE-Fluc cells, cytotoxicity counterscreen;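 further: cells exposed to compounds for 18 to 24 hours; on the % scale 0 is the no-effect control and ±100 the full control effect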
Nrf2 ARE inh: confirmation of Nrf2 inhibitors in A549 ARE reporter cells; shares compounds with Nrf2 inh; A549 ARE-firefly luciferase reporter, luminescence; Potency, µM (doses to about 46.1 µM), for inactives: at the highest dose activity change, negative = inhibition, most hits filed as inhibitors; hit rate 74% among 1,400; AID 720524; further: on the % scale 0 is the no-effect control and ±100 the full control effect; nearly all actives have a fitted effect of over 65% in size
* marks the source's active call; other numbers are inactive results. Hits are enriched below; roughly 3.8% of the tested compounds scored in any of these assays. The call rests on the fitted dose curve; in most records, active means well fitted curve in the direction sought with a large enough effect; inconclusive means small, poorly fitted or top-dose-only effect, or another doubt; inactive means no such curve, though single readings can be large; an effect the other way counts as inactive or inconclusive. Potency means the concentration at half of the fitted maximal effect.

`CCOC(=O)c1c(C)[nH]c(C(C)=O)c1C` gave Nrf2 activator 2.5%, mIDH1 inhibitor 19.2%, A549 tox-1 -1.9%, ELG1 repair inh -0.2% and Nrf2 inh 12.2%.
CC1CCN(S(=O)(=O)c2cc3c4c(c2)CC(=O)N4CCC3)CC1 was read as Nrf2 activator 9.7%, mIDH1 inhibitor -11.3% and A549 tox-1 -2.2%.
For Cc1ccc(C(=O)Nc2sc3c(c2C(=O)O)CCC(C)C3)o1 (stereo not drawn) the results were Nrf2 activator 4.8%, mIDH1 inhibitor 16.4%, A549 tox-1 -21.6%, ELG1 repair inh inconclusive, Nrf2 inh 5.8µM*, FLuc counter 3 2.39µM*, A549 tox-2 -26.7% and Nrf2 ARE inh 5.17µM*.
O=C(COc1cc(F)ccc1[N+](=O)[O-])Nc1cccc(S(=O)(=O)NC2=NCCC2)c1 was read as Nrf2 activator 2.2%, mIDH1 inhibitor -4.6%, A549 tox-1 -3.5%, ELG1 repair inh 5.5% and Nrf2 inh -12.1%.
For COc1ccccc1CNc1nc(-c2ccco2)nn1C(=O)c1ccccc1[N+](=O)[O-] the results were Nrf2 activator inconclusive, mIDH1 inhibitor 0.0%, A549 tox-1 1.7% and Nrf2 inh inconclusive.
For Nc1ccc(-c2cc3ccccc3c(=O)o2)cc1 the results were Nrf2 activator 6.0%, mIDH1 inhibitor 16.8%, A549 tox-1 -0.6%, ELG1 repair inh inconclusive, Nrf2 inh inconclusive, FLuc counter 3 1.51µM*, A549 tox-2 -3.4% and Nrf2 ARE inh 2.31µM*.
For Cc1cc(O)c2c(c1O)C(=O)[C@]13C(=C2O)C(=O)[C@@H]2[C@@H](O)[C@H]1[C@@H]1[C@H](O)[C@H]3C(=O)C3=C(O)c4c(O)cc(C)c(O)c4C(=O)[C@]312 the results were Nrf2 activator 5.5%, mIDH1 inhibitor -12.6%, A549 tox-1 inconclusive, ELG1 repair inh inconclusive, Nrf2 inh 0.366µM*, FLuc counter 3 inconclusive, A549 tox-2 inconclusive and Nrf2 ARE inh 1.16µM*.
For O=C(c1ccccc1)N1CCN(CCc2ccncc2)CC1 the results were Nrf2 activator -0.3%, mIDH1 inhibitor -6.0%, A549 tox-1 0.2% and Nrf2 inh 4.3%.
`COc1ccc2sc(N(Cc3cccnc3)C(=O)c3cccs3)nc2c1` gave Nrf2 activator 0.4%, mIDH1 inhibitor -0.4% and A549 tox-1 inconclusive.
Cn1c(=O)c2[nH]c(CCCCCCCCc3nc4ccccc4[nH]3)nc2n(C)c1=O was read as Nrf2 activator 5.8%, mIDH1 inhibitor 1.4%, A549 tox-1 -20.9%, Nrf2 inh 8.2µM*, FLuc counter 3 -0.2% and A549 tox-2 -17.4%.
Screening O=C(Nc1ccccc1)N1CCN(c2ccc(C(F)(F)F)cn2)CC1 returned Nrf2 activator -0.3%, mIDH1 inhibitor -1.3%, A549 tox-1 -3.5%, ELG1 repair inh 20.6µM*, Nrf2 inh 6.51µM*, FLuc counter 3 2.8%, A549 tox-2 -11.3% and Nrf2 ARE inh 9.2µM*.
COCCNC(=O)CNC(=O)c1nn(-c2ccc(OC)c(Cl)c2)c(=O)c2ccccc12 was read as Nrf2 activator -0.3%, mIDH1 inhibitor 1.2%, A549 tox-1 -2.1%, ELG1 repair inh -21.8% and Nrf2 inh 0.6%.
`COc1cccc(Cn2c(NCc3ccco3)nc3c2c(=O)n(C)c(=O)n3C)c1` gave Nrf2 activator 2.1%, mIDH1 inhibitor 0.5%, A549 tox-1 inconclusive, ELG1 repair inh inconclusive, Nrf2 inh 8.2µM*, FLuc counter 3 -0.5%, A549 tox-2 -9.2% and Nrf2 ARE inh 6.51µM*.
Screening CCN=c1scc(-c2ccc3c(c2)NC(=O)CO3)n1N=C1CCCC1 returned Nrf2 activator 15.8%, mIDH1 inhibitor 2.2%, A549 tox-1 -15.5%, ELG1 repair inh inconclusive, Nrf2 inh 16.4µM*, FLuc counter 3 -10.4%, A549 tox-2 -11.5% and Nrf2 ARE inh 7.31µM*.
`O=C(CCc1cn(Cc2ccccc2F)c2ccccc12)NCc1ccc(Cl)cc1` gave Nrf2 activator 3.0%, mIDH1 inhibitor -9.5%, A549 tox-1 -5.5% and Nrf2 inh inconclusive.
Screening O=C(CSc1nc2c(c(=O)n1-c1ccccc1)SCC2)N1CCOCC1 returned Nrf2 activator 0.2%, mIDH1 inhibitor 3.3%, A549 tox-1 -0.8%, ELG1 repair inh 3.4% and Nrf2 inh -4.4%.
`Cc1c(C(=O)N2CCN(Cc3ccc4c(c3)OCO4)CC2)sc2ncnc(N3CCN(c4ccccc4)CC3)c12` gave Nrf2 activator -0.4%, mIDH1 inhibitor 5.9%, A549 tox-1 1.2%, ELG1 repair inh 4.61µM*, Nrf2 inh 1.16µM*, FLuc counter 3 -3.3%, A549 tox-2 -21.6% and Nrf2 ARE inh 7.31µM*.
For Cc1cc(Nc2cccc(Cl)c2)nc2ccc(NC(=O)Cc3cccc(C(F)(F)F)c3)cc12 the results were Nrf2 activator -2.1%, mIDH1 inhibitor -13.3%, A549 tox-1 inconclusive and Nrf2 inh inconclusive.
Screening C=CCNC(=O)C1CC2Cn3c(nc4cc(Cl)c(Cl)cc43)C2N1C (stereo not drawn) returned Nrf2 activator 0.5%, mIDH1 inhibitor -10.3%, A549 tox-1 -0.2%, ELG1 repair inh inconclusive and Nrf2 inh 1.8%.
For Cc1ccc(CCNC(=O)Cn2nc(C)c3c(C)n(-c4ccc(C)cc4)nc3c2=O)cc1 the results were Nrf2 activator 1.1%, mIDH1 inhibitor 0.0%, A549 tox-1 -4.5% and Nrf2 inh -13.8%.
For COc1ccc(N2CCn3c2nc2c3c(=O)n(CCCc3ccccc3)c(=O)n2C)cc1 the results were ELG1 repair inh 9.7%.
O=C1c2cccc3cc([N+](=O)[O-])cc(c23)C(=O)N1CCN1CCCC1 was read as Nrf2 activator -2.0%, mIDH1 inhibitor -7.3%, A549 tox-1 inconclusive, ELG1 repair inh inconclusive, Nrf2 inh 1.84µM*, FLuc counter 3 -1.0%, A549 tox-2 inconclusive and Nrf2 ARE inh inconclusive.
For COc1ccccc1Nc1nc(-c2sc(NC(=O)C(C)(C)C)nc2C)cs1 the results were Nrf2 activator 0.9%, mIDH1 inhibitor -21.6%, A549 tox-1 -4.2%, ELG1 repair inh inconclusive, Nrf2 inh 7.31µM*, FLuc counter 3 inconclusive, A549 tox-2 -17.6% and Nrf2 ARE inh 20.6µM*.
COc1ccccc1-[n+]1c(C)cc(/C=C2\Sc3ccccc3N2C)cc1C was read as Nrf2 activator -2.1%, mIDH1 inhibitor -0.2%, A549 tox-1 inconclusive, ELG1 repair inh inconclusive, Nrf2 inh 4.11µM*, FLuc counter 3 0.536µM*, A549 tox-2 inconclusive and Nrf2 ARE inh 0.259µM*.
